The inhibition is the change of the read-out against control, counted positive when it falls.

The source made the active and inactive calls. How the calls were made is not given here.

In the experiment the target is L-lactate dehydrogenase (Plasmodium falciparum (isolate CDC / Honduras)) (UniProt Q27743). The experiment is described as follows: PfLDH activity inhibition – cell lysate, 3D7 strain, counter-screen for P. falciparum growth inhibition project (AID 2304).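 Further: 0% = vehicle and 100% = reference inhibitor.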 Particulars: P. falciparum 3D7 crude extract, LDH APAD/NBT absorbance; at 2 µM; hits give high values. Background: A counterscreen serves to expose hits that act by an unwanted route or on another target.
Chain of L-lactate dehydrogenase (Plasmodium falciparum (isolate CDC / Honduras)) (Q27743 whole entry, looked up): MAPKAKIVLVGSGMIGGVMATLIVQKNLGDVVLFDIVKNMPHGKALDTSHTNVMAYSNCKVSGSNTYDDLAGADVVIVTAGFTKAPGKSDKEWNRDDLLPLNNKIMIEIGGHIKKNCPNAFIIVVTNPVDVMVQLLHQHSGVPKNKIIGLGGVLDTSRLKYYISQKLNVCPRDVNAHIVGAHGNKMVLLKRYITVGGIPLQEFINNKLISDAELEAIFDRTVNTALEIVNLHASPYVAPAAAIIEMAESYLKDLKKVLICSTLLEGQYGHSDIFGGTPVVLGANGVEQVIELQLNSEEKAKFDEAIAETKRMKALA
For `COc1ccc2nccc([C@@H](O)CN3CCC(NCc4cc5cc(C)ccc5s4)CC3)c2c1`, the inhibition was 3% (inactive).
Turning to `COc1ccccc1N1CCN(C(C(=O)NCc2ccc(C)cc2)c2ccc(C)cc2)CC1` (stereo not given), the inhibition was 6% (inactive).
Regarding `CNCCNCc1cccc(-c2ccc(-c3nc4ccccc4[nH]3)s2)c1`, the inhibition was 0% (inactive).
For `COc1ccccc1C1CCN(CCCCNC(=O)c2ccc(NC(=O)c3ccc(Cl)cc3)cc2)CC1`, the inhibition was 6% (inactive).
Under `CN(C)CC(O)C(c1ccccc1)c1cccc(Br)c1` (stereo not given) stands -8% (inactive); under `CC(C)N1CCN(C(CN2CCN(CCCOc3ccc(-c4ccccc4)cc3)CC2)c2ccc(F)cc2)CC1` (stereo not given), -2% (inactive); under `CN1CCN(Cc2nc(-c3ccc4c(Nc5ccc(Oc6ccccc6)cc5)ccnc4c3)cs2)CC1`, 0% (inactive).
`CCN(CC)CC#Cc1ccc2[nH]c(C)c(Cl)c(=O)c2c1`: the inhibition was -6% (inactive).
Take `O=S(=O)(NC1CCCCN(Cc2ccccc2O)C1)c1ccc(C(F)(F)F)cc1` (stereo not given): the inhibition is 7% (inactive).
Then `NC1=NC2(CCCCC2)N(OCCCOc2cccc3ccccc23)C(N)=N1`, with -2% (inactive).
Under `Cc1cc(C(F)(F)F)nn1-c1ccc(NC(=O)c2ccco2)cc1` stands -3% (inactive); under `NS(=O)(=O)NCCCN1CCN(c2ccccc2)CC1`, -2% (inactive).
Regarding `CC(C)(C)c1ccc(-c2cc3c(ccc4nc(N)nc(N)c43)[nH]2)cc1`, the inhibition was 5% (inactive).
For the compound `COc1ccccc1CCNc1nc(C)cc(NCCC(=O)NCCOc2ccccc2)n1`, the inhibition is -3% (inactive).
For `CCOc1cc(C)ccc1N(C1CCN(CCCCNC(=O)c2ccc(-c3ccc(C(F)(F)F)cc3)cc2)CC1)S(=O)(=O)c1ccccc1`, the inhibition was -4% (inactive).
As for `Cc1ccc(NC(=O)N2CCCN(CCCCCNC(=O)/C=C/c3ccc(Cl)c(Cl)c3)CC2)cc1C`, the inhibition is 1% (inactive).
For `NCc1cccc(-c2ccccc2CNC2CCN(Cc3ccccc3)CC2)c1`, the inhibition was -2% (inactive).
Under `CCc1cc(=O)[nH]c(-n2nc(C)cc2NC(=O)CC(c2ccccc2)c2ccccc2)n1` stands 4% (inactive).
For `COc1ccc2nccc([C@@H](O)CN3CCC(NC(=O)Cc4cc5ccccc5s4)CC3)c2c1`, the inhibition was 7% (inactive).
For `COc1ccc(C)cc1NC(=O)CSc1nc2cccnc2n1C1CCCCC1`, the inhibition was -8% (inactive).
For the compound `CC(CN(C)C)C(=O)Nc1cccc(-c2cccc(-c3nc4ccccc4[nH]3)c2)c1` (stereo not given), the inhibition is -5% (inactive).
As to `CN(C)c1ccc(Br)c(Br)c1`, the inhibition is -5% (inactive).
In the case of `CCCCCN1CCC(CNS(=O)(=O)c2ccc(C(=O)Nc3cccc(C(F)(F)F)c3)cc2)CC1`, the inhibition was -7% (inactive).
As for `CN(C)CCN(C)Cc1ccc(-c2ccc(NS(=O)(=O)c3cccc4cccnc34)cc2)cc1`, the inhibition is -1% (inactive).
For `O=C(NCC1CCC(C(=O)O)CC1)c1ccc(/C=C/C(=O)N2CCc3ccccc3C2c2ccc3c(c2)OCO3)cc1` (stereo not given), the inhibition is 2% (inactive).
In the case of `O=C(Nc1ccc([N+](=O)[O-])cc1)Nc1cc(C(F)(F)F)ccc1F`, the inhibition was -4% (inactive).
Regarding `CN1CCN(c2ccnc3ccc(NC(=O)Nc4ccc(Br)cc4)cc23)CC1`, the inhibition was -5% (inactive).
For `COc1ccc(Nc2nccc(NCCNC(=O)Nc3cc(C)ccc3C)n2)cc1`, the inhibition is 2% (inactive).
For `CCOc1cc(NC(=O)Nc2ccnc3ccccc23)cc(OC)c1`, the inhibition is 3% (inactive).
Then `NC(N)=NC(=O)Nc1cc(Cl)c(Cl)c(Cl)c1`, with 6% (inactive); and `CC(C)(C)c1ccc(OCCCON2C(N)=NC(N)=NC2(C)C)cc1`, with -4% (inactive); and `COc1cc(OC)cc(-c2nn(-c3ccc([N+](=O)[O-])cc3Cl)c(=S)n2CC2CCCO2)c1` (stereo not given), with 0% (inactive).
`CN1CCN(c2ccnc3ccc(NC(=O)Cc4ccc5ccccc5c4)cc23)CC1`: the inhibition is -2% (inactive).
Consider `O=C(Nc1ccccc1)N(Cc1ccc(-c2ccc(CNC3CCCC3)cc2)cc1)C1CCN(Cc2ccccc2)CC1`, for which the inhibition was -5% (inactive).
With `CCCCN(CCCC)CCCCNc1c2ccc(Cl)cc2nc2ccc(OC)cc12`, the inhibition is 2% (inactive).
On to `CC(C)(CNC(=O)/C=C/c1ccc(Cl)c(Cl)c1)CNc1cc(=O)c2ccccc2[nH]1`, for which the inhibition was 0% (inactive).
Take `CC(C)CNCc1ccc(-c2ccc(CNC3CCN(Cc4ccccc4)CC3)cc2)cc1`: the inhibition is 4% (inactive).
As to `CCN(CC)CCNc1ccnc2[nH]c3ccc(C)cc3c12`, the inhibition is -3% (inactive).
For `CN1CCN(c2ccnc3ccc(NC(=O)Nc4cccc(C#N)c4)cc23)CC1`, the inhibition was -1% (inactive).
In the case of `CC(O)C1CCCCN1C(=O)c1cccc(-c2cccc(-c3nc4ccc(C(F)(F)F)cc4[nH]3)c2)c1` (stereo not given), the inhibition was -5% (inactive).

The values are drawn from PubChem BioAssay.
